# Active and inactive are the calls of the source. Rule for the calls: active = hit-call score of the fitted dose curve at least 0.9, where 1 is the maximum; inactive = score below 0.9.
# Tests used:
# Conditions in all cases: mRNA level, 48 h; actives raise or lower the signal
# [1] = read-out: Hypoxia-inducible factor 1-alpha (Homo sapiens) (UniProt Q16665); assay: LTEA_HepaRG_HIF1A: Life Technologies and Expression Analysis (LTEA) Assay for Hypoxia-inducible factor 1 (HIF1A) Trancription factor using HepaRG (AID 2283503);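 note: HIF1A transcript by TaqMan qRT-PCR normalized to ACTB GAPDH and POLR2A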
# Outline: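 Gain- or loss-of-signal HIF1A mRNA changes are fitted against a DMSO baseline. HepaRG cultures receive eight concentrations, highest 100 uM, for 48 h in serum-free induction medium with 0.5% DMSO.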
# [2] = read-out: 3-Hydroxy-3-Methylglutaryl-CoA Synthase 2 (HMGCS2), HMGCS2 (gene 3158); assay: LTEA_HepaRG_HMGCS2: Life Technologies and Expression Analysis (LTEA) Assay for 3-Hydroxy-3-Methylglutaryl-CoA Synthase 2 (HMGCS2) using HepaRG (AID 2283504)
# Outline: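 Differentiated human HepaRG cells were exposed in duplicate for 48 h in serum-free induction medium to eight concentrations (top 100 uM, half-log steps, 0.5% DMSO). HMGCS2 mRNA was quantified by TaqMan qRT-PCR, normalised to ACTB, GAPDH and POLR2A, then fitted bidirectionally against DMSO.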
# HGF (gene 3082) = assay: LTEA_HepaRG_HGF: Life Technologies and Expression Analysis (LTEA) Assay for Hepatocyte Growth Facto (HGF) using HepaRG (AID 2283505)
# Outline: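 Differentiated human HepaRG cells in serum-free induction medium were exposed in duplicate for 48 h to eight concentrations (top 100 uM, half-log steps, 0.5% DMSO). HGF mRNA was quantified by qRT-PCR, normalized to ACTB, GAPDH and POLR2A.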
# [3] = read-out: Insulin Like Growth Factor 1 (IGF1), IGF1 (gene 3479); assay: LTEA_HepaRG_IGF1: Life Technologies and Expression Analysis (LTEA) Assay for Insulin Like Growth Factor 1 (IGF1) using HepaRG (AID 2283506)
# Outline: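 qRT-PCR readout of IGF1 mRNA, normalized to three housekeeping genes, after 48 h chemical exposure of HepaRG cells. Concentrations: 8-point half-log series, top 100 uM, 0.5% DMSO vehicle. Gain or loss fitted against DMSO baseline.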
# [4] = read-out: Intercellular Adhesion Molecule 1 (ICAM1), ICAM1 (gene 3383); assay: LTEA_HepaRG_ICAM1: Life Technologies and Expression Analysis (LTEA) Assay for Intercellular Adhesion Molecule 1 (ICAM1) using HepaRG (AID 2283507)
# Outline: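 Differentiated HepaRG cells in serum-free induction medium were exposed in duplicate for 48 h to eight half-log concentrations up to 100 uM in 0.5% DMSO. Transcript levels were measured by qRT-PCR normalized to ACTB, GAPDH and POLR2A; bidirectional fits relative to DMSO.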
# [5] = read-out: Insulin-like growth factor-binding protein 1 (IGFBP1), IGFBP1 (gene 3484); assay: LTEA_HepaRG_IGFBP1: Life Technologies and Expression Analysis (LTEA) Assay for Insulin-like growth factor-binding protein 1 (IGFBP1) using HepaRG (AID 2283508)
# Outline: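 Differentiated human HepaRG cells in serum-free induction medium were exposed in duplicate for 48 h to eight concentrations, top 100 uM with half-log dilutions, in 0.5% DMSO. Transcript levels came from qRT-PCR normalised to ACTB, GAPDH and POLR2A, fitted bidirectionally against DMSO.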
# [6] = read-out: Interleukin 6 (IL6), IL6 (gene 3569); assay: LTEA_HepaRG_IL6: Life Technologies and Expression Analysis (LTEA) Assay for Interleukin 6 (IL6) using HepaRG (AID 2283509)
# Outline: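 Transcript levels, normalized to three housekeeping genes, were quantified by qRT-PCR after 48 h chemical treatment of HepaRG cells. Eight-point half-log series from 100 uM in 0.5% DMSO, duplicates. Fitted both directions against DMSO baseline.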
# [7] = read-out: Interleukin 6 Receptor (IL6R), IL6R (gene 3570); assay: LTEA_HepaRG_IL6R: Life Technologies and Expression Analysis (LTEA) Assay for Interleukin 6 Receptor (IL6R) using HepaRG (AID 2283510);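 for AC50: TaqMan qRT-PCR signal normalized to ACTB GAPDH and POLR2A housekeeping genes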
# Outline: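 HepaRG, 48 h exposure, 8-pt half-log series, top 100 uM, 0.5% DMSO vehicle, duplicates. Read-out: TaqMan qRT-PCR of IL6R transcript, housekeeping-gene normalized. Gain or loss fitted relative to DMSO baseline.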
# [8] = read-out: Potassium channel subfamily K member 1 (KCNK1), KCNK1 (gene 3775); assay: LTEA_HepaRG_KCNK1: Life Technologies and Expression Analysis (LTEA) Assay for Potassium channel subfamily K member 1 (KCNK1) using HepaRG (AID 2283511)
# Outline: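 KCNK1 transcript measured by TaqMan qRT-PCR against three housekeeping genes, after HepaRG cells were treated 48 h with eight half-log concentrations (top 100 uM, 0.5% DMSO). Curves fitted bidirectionally relative to vehicle.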
# [9] = read-out: Keratin 19 (KRT19), KRT19 (gene 3880); assay: LTEA_HepaRG_KRT19: Life Technologies and Expression Analysis (LTEA) Assay for Keratin 19 (KRT19) using HepaRG (AID 2283512)
# Outline: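 Differentiated human HepaRG cells, plated 48 h, were exposed in duplicate for 48 h in serum-free induction medium to eight half-log concentrations up to 100 uM in 0.5% DMSO. KRT19 mRNA was quantified by qRT-PCR, normalized to ACTB, GAPDH and POLR2A, and fitted bidirectionally versus DMSO.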
# [10] = read-out: JUN Transcription Factor, JUN (gene 3725); assay: LTEA_HepaRG_JUN: Life Technologies and Expression Analysis (LTEA) Assay for JUN Transcription Factor using HepaRG (AID 2283513)
# Outline: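 HepaRG, 48 h exposure, 8-pt half-log series top 100 uM, 0.5% DMSO, duplicate. JUN mRNA by qRT-PCR (Fluidigm), housekeeping-normalized (ACTB/GAPDH/POLR2A); bidirectional curve fit vs DMSO baseline.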
# [11] = read-out: Lipase C (LIPC), LIPC (gene 3990); assay: LTEA_HepaRG_LIPC: Life Technologies and Expression Analysis (LTEA) Assay for Lipase C (LIPC) using HepaRG (AID 2283514)
# Outline: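 LIPC expression was quantified by qRT-PCR against three housekeeping genes (ACTB, GAPDH, POLR2A). Differentiated human HepaRG cells received eight half-log doses (top 100 uM, 0.5% DMSO) in duplicate for 48 h; fitting bidirectional relative to DMSO.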
# [12] = read-out: Lipoprotein lipase (LPL), LPL (gene 4023); assay: LTEA_HepaRG_LPL: Life Technologies and Expression Analysis (LTEA) Assay for Lipoprotein lipase (LPL) using HepaRG (AID 2283515)
# Outline: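 LPL transcript levels quantified by TaqMan qRT-PCR against three housekeeping genes after 48 h chemical treatment of HepaRG cells. Eight-point half-log series from 100 uM in 0.5% DMSO, tested in duplicate; bidirectional fitting versus vehicle.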
# [13] = read-out: MicroRNA 122 (MIR122), gene 406906; assay: LTEA_HepaRG_MIR122: Life Technologies and Expression Analysis (LTEA) Assay for MicroRNA 122 (MIR122) using HepaRG (AID 2283516); note: the transcript read is the microRNA miR-122
# Outline: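 qRT-PCR read-out (TaqMan, Fluidigm array), normalized to three housekeeping genes; HepaRG cells dosed 48 h at 8 concentrations up to 100 uM in 0.5% DMSO, duplicate; gain or loss fitted against DMSO baseline.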
# MYC, MYC (gene 4609) = assay: LTEA_HepaRG_MYC: Life Technologies and Expression Analysis (LTEA) Assay for MYC using HepaRG (AID 2283518)
# Outline: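 Differentiated human HepaRG cells, plated 48 h then switched to serum-free induction medium, were exposed in duplicate for 48 h to 8-point half-log series up to 100 uM in 0.5% DMSO. MYC mRNA measured by qRT-PCR, normalized to ACTB/GAPDH/POLR2A.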
# [14] = read-out: matrix metalloproteinase-3 (MMP3), MMP3 (gene 4314); assay: LTEA_HepaRG_MMP3: Life Technologies and Expression Analysis (LTEA) Assay for matrix metalloproteinase-3 (MMP3) using HepaRG (AID 2283519)
# Outline: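 Fluidigm-based TaqMan qRT-PCR, normalized to ACTB, GAPDH and POLR2A and fitted bidirectionally versus 0.5% DMSO, measured transcript levels. Treatment: duplicate 48 h exposures of HepaRG cells, ~100,000/well, to eight half-log concentrations topping at 100 uM.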
# [15] = read-out: Paternally Expressed 10 (PEG10), PEG10 (gene 23089); assay: LTEA_HepaRG_PEG10: Life Technologies and Expression Analysis (LTEA) Assay for Paternally Expressed 10 (PEG10) using HepaRG (AID 2283520);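 for AC50: PEG10 transcript by qRT-PCR normalised to ACTB GAPDH and POLR2A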
# Outline: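 qRT-PCR read-out: PEG10 mRNA normalised to three housekeeping genes, fitted bidirectionally against 0.5% DMSO vehicle. HepaRG cells received test chemicals for 48 h in serum-free induction medium, 8 points, top 100 uM, half-log steps.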
# [16] = read-out: Nuclear factor NF-kappa-B p105 subunit (Homo sapiens) (UniProt P19838); assay: LTEA_HepaRG_NFKB1: Life Technologies and Expression Analysis (LTEA) Assay for Nuclear Factor Kappa B Subunit 1 (NFKB1) using HepaRG (AID 2283521);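 note: TaqMan qRT-PCR transcript normalised to ACTB GAPDH and POLR2A housekeeping genes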
# Outline: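 Differentiated human HepaRG cells in serum-free induction medium with 0.5% DMSO were exposed for 48 h to eight half-log concentrations, top 100 uM, in duplicate. NFKB1 mRNA measured by Fluidigm TaqMan qRT-PCR, normalised to ACTB, GAPDH and POLR2A; bidirectional fit versus DMSO.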
# Chain of Nuclear factor NF-kappa-B p105 subunit (Homo sapiens) (P19838 whole entry, looked up): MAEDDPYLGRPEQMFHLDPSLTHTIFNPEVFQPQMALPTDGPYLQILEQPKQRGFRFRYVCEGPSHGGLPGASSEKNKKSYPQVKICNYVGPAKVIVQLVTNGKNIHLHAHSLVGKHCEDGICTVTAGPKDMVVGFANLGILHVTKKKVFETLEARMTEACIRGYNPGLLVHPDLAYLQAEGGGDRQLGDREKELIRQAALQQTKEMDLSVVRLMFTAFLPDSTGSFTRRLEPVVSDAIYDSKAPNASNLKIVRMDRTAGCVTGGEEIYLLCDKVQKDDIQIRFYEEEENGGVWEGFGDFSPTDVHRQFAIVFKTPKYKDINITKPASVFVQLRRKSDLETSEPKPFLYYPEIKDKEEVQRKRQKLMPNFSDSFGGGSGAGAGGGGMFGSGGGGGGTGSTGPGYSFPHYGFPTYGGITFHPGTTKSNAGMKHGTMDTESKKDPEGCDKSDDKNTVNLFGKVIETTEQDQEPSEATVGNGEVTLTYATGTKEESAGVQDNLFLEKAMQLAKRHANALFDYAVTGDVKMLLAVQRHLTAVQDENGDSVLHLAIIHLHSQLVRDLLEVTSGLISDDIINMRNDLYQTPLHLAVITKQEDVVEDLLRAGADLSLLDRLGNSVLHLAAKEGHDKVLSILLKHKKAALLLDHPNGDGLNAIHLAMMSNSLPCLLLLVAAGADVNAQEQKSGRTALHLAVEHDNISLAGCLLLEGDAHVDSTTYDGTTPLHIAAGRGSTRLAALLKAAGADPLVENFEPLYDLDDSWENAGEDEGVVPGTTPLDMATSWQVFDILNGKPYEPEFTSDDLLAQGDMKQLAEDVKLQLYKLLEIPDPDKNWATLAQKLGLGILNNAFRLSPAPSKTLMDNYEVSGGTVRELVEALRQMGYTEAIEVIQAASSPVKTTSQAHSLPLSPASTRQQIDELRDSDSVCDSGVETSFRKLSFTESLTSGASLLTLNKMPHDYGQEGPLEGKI
# Chain of Hypoxia-inducible factor 1-alpha (Homo sapiens) (Q16665 whole entry, looked up): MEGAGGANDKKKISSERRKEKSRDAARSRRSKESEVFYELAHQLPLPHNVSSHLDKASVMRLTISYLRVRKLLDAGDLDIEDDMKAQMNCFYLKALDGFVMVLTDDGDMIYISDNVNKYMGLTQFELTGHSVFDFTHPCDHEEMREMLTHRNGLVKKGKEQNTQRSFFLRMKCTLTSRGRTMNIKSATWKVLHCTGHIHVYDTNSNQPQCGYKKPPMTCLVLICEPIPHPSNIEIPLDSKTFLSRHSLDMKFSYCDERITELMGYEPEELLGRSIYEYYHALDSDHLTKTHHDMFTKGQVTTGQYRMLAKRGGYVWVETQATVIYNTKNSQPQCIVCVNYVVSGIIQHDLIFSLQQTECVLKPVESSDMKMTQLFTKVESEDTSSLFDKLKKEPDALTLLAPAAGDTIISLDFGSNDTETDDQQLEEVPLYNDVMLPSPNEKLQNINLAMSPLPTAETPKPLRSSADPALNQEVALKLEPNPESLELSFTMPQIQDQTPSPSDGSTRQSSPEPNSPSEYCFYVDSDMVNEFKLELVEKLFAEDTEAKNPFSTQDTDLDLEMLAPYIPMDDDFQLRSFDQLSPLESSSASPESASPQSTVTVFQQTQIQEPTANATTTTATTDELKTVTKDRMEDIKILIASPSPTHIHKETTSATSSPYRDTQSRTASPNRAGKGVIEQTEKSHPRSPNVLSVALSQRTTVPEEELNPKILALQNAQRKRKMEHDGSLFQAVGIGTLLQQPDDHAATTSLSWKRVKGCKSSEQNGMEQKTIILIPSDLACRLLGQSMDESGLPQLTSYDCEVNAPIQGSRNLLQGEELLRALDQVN
smiles,measurement,setting,value
CC1=CC(=O)/C(=C(/C)O)C(=O)O1,outcome,[1],inactive
same,outcome,[2],inactive
same,outcome,HGF (gene 3082),inactive
same,outcome,[3],inactive
same,outcome,[4],inactive
same,outcome,[5],inactive
same,outcome,[6],inactive
same,outcome,[7],inactive
same,outcome,[8],inactive
same,outcome,[9],inactive
same,outcome,[10],inactive
same,outcome,[11],inactive
same,outcome,[12],inactive
same,outcome,[13],inactive
same,outcome,"MYC, MYC (gene 4609)",inactive
same,outcome,[14],inactive
same,outcome,[15],inactive
O=c1c(-c2ccc(O)cc2)coc2cc(O)cc(O)c12,outcome,[1],inactive
same,outcome,[2],inactive
same,outcome,HGF (gene 3082),inactive
same,outcome,[3],inactive
same,outcome,[4],inactive
same,outcome,[5],inactive
same,outcome,[6],inactive
same,outcome,[7],inactive
same,outcome,[8],inactive
same,outcome,[9],inactive
same,outcome,[10],inactive
same,outcome,[11],inactive
same,outcome,[12],inactive
same,outcome,[13],inactive
same,outcome,"MYC, MYC (gene 4609)",inactive
same,outcome,[14],inactive
same,outcome,[15],inactive
same,outcome,[16],inactive
CCCCCCCCCCCO,outcome,[1],inactive
same,outcome,[2],inactive
same,outcome,HGF (gene 3082),inactive
same,outcome,[3],inactive
same,outcome,[4],inactive
same,outcome,[5],inactive
same,outcome,[6],inactive
same,outcome,[7],inactive
same,outcome,[8],inactive
same,outcome,[9],inactive
same,outcome,[10],inactive
same,outcome,[11],inactive
same,outcome,[12],inactive
same,outcome,[13],inactive
same,outcome,"MYC, MYC (gene 4609)",inactive
same,outcome,[14],inactive
same,outcome,[15],inactive
same,outcome,[16],inactive
CC(C)(O)c1ccc(CNC(=O)c2cccnc2Oc2ccc3nonc3c2)cc1,outcome,[1],inactive
same,outcome,[2],inactive
same,outcome,HGF (gene 3082),inactive
same,AC50,[3],22.7 µM (active)
same,outcome,[4],inactive
same,outcome,[5],inactive
same,outcome,[6],inactive
same,outcome,[7],inactive
same,outcome,[8],inactive
same,outcome,[9],inactive
same,outcome,[10],inactive
same,outcome,[11],inactive
same,outcome,[12],inactive
same,outcome,[13],inactive
same,outcome,"MYC, MYC (gene 4609)",inactive
same,outcome,[14],inactive
same,outcome,[15],inactive
same,outcome,[16],inactive
Cc1c2ccccc2c(C)c2c1ccc1ccccc12,AC50,[1],90.9 µM (active)
same,AC50,[2],52.5 µM (active)
same,AC50,HGF (gene 3082),63.3 µM (active)
same,AC50,[4],82.1 µM (active)
same,AC50,[5],70.3 µM (active)
same,AC50,[6],83 µM (active)
same,AC50,[7],13.5 µM (active)
same,outcome,[8],inactive
same,AC50,[9],13.3 µM (active)
same,outcome,[10],inactive
same,AC50,[11],30.6 µM (active)
same,AC50,[12],82.5 µM (active)
same,AC50,[13],66 µM (active)
same,AC50,"MYC, MYC (gene 4609)",63.7 µM (active)
same,AC50,[14],11.8 µM (active)
same,AC50,[15],28.5 µM (active)
same,outcome,[16],inactive
CCOC(=O)O[C@H](C)OC(=O)c1ccc2c(c1)cc(C(=O)NC1CCN(C(C)C)CC1)n2Cc1cc(-c2ccc(Cl)s2)on1,outcome,[1],inactive
same,outcome,[2],inactive
same,outcome,HGF (gene 3082),inactive
same,outcome,[3],inactive
same,outcome,[4],inactive
same,outcome,[5],inactive
same,outcome,[6],inactive
same,outcome,[7],inactive
same,outcome,[8],inactive
same,outcome,[9],inactive
same,outcome,[10],inactive
same,outcome,[11],inactive
same,outcome,[12],inactive
same,outcome,[13],inactive
same,outcome,"MYC, MYC (gene 4609)",inactive
same,AC50,[14],47.2 µM (active)
same,outcome,[15],inactive
same,outcome,[16],inactive
Cc1oc2c(NC(=O)c3c(Cl)cccc3Cl)cccc2c1C(C)(C)O,outcome,[1],inactive
same,AC50,[2],52.8 µM (active)
same,AC50,HGF (gene 3082),85.7 µM (active)
same,AC50,[3],28.6 µM (active)
same,AC50,[4],50 µM (active)
same,AC50,[5],37.8 µM (active)
same,AC50,[6],66.2 µM (active)
same,AC50,[7],23.8 µM (active)
same,AC50,[8],43.6 µM (active)
same,AC50,[9],50 µM (active)
same,outcome,[10],inactive
same,AC50,[11],37.6 µM (active)
same,AC50,[12],14 µM (active)
same,AC50,[13],38.6 µM (active)
same,AC50,"MYC, MYC (gene 4609)",50 µM (active)
same,outcome,[14],inactive
same,AC50,[15],3.27 µM (active)

# Source: PubChem BioAssay (EPA / NIEHS)
